{"source": "PubChem BioAssay (EPA / NIEHS)", "note": "The source made the active and inactive calls. The calls were made as follows: active = hit-call score of the fitted dose curve at least 0.9, where 1 is the maximum; inactive = score below 0.9."}
{"experiment": "BSK_SAg_Proliferation: Cell Proliferation Assessment in the BioMAP Diversity Plus: SAg Assay (AID 2283095);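 also: relative cell number as total protein by SRB absorbance in sub-confluent culture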", "settings": "primary human HUVEC with PBMC", "how_it_was_run": "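Readout is SRB-stained protein (560 nm) in a primary human HUVEC and PBMC co-culture; sub-confluent cultures are read at 96 h. Activity is fitted bidirectionally using DMSO as baseline.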"}
{"smiles": "OCc1ccccc1", "outcome": "inactive"}
{"smiles": "CC1(C)C(=O)N(Cl)C(=O)N1Cl", "outcome": "inactive"}
{"smiles": "c1ccc2cc3ccccc3cc2c1", "outcome": "inactive"}
{"smiles": "NNC(=O)c1ccncc1", "outcome": "inactive"}
{"smiles": "COc1cc2c(c(OC)c1OC)-c1ccc(OC)c(=O)cc1[C@@H](NC(C)=O)CC2", "AC50": "0.34 µM (active)"}
{"smiles": "Cn1cc[nH]c1=S", "outcome": "inactive"}
{"smiles": "OCCNCCO", "outcome": "inactive"}
{"smiles": "O=C(O)[C@H](O)[C@@H](O)C(=O)O", "outcome": "inactive"}
{"smiles": "c1ccc2ncccc2c1", "outcome": "inactive"}
{"smiles": "O=C(O)c1cccc(C(=O)O)c1", "outcome": "inactive"}
{"smiles": "CCCCOC(=O)c1ccccc1", "outcome": "inactive"}
{"smiles": "O=S1(=O)CCCO1", "outcome": "inactive"}
{"smiles": "CCCCN1C(=O)[C@@H]([C@H](O)C2CCCCC2)NC(=O)C12CCN(Cc1ccc(Oc3ccc(C(=O)O)cc3)cc1)CC2", "outcome": "inactive"}
{"smiles": "OC(O)(C(F)C(O)(O)C(F)(F)F)C(F)(F)F", "AC50": "30 µM (active)"}
{"smiles": "OCCC(F)(F)C(F)(F)C(F)(F)C(F)(F)F", "outcome": "inactive"}
{"smiles": "O=S(=O)(O)c1ccc(N=Nc2c(O)ccc3cc(S(=O)(=O)O)ccc23)cc1", "outcome": "inactive"}
{"smiles": "OC(CCl)CCl", "outcome": "inactive"}
{"smiles": "NC(=O)N1c2ccccc2C=Cc2ccccc21", "outcome": "inactive"}
{"smiles": "CCCCCCCCCCCCCCO", "AC50": "27.7 µM (active)"}
{"smiles": "CCCCC(CC)C(=O)OCCOCCOCCOC(=O)C(CC)CCCC", "note": "(centres undefined)", "AC50": "24.7 µM (active)"}
{"smiles": "CC(C)CCCCCCOC(=O)C1CCCCC1C(=O)OCCCCCCC(C)C", "note": "(centres undefined)", "outcome": "inactive"}
{"smiles": "O=C(Cl)C(F)(F)C(F)(F)C(F)(F)C(=O)Cl", "outcome": "inactive"}
{"smiles": "OC(Cn1cncn1)(Cn1cncn1)c1ccc(F)cc1F", "outcome": "inactive"}
{"smiles": "CCCc1ccccc1", "outcome": "inactive"}
{"smiles": "C[C@@H](Oc1ccc(CNC(=O)c2cccnc2Oc2ccc3c(c2)OCO3)c(F)c1)C(=O)O", "outcome": "inactive"}
{"smiles": "OCC(CO)(CO)CO", "outcome": "inactive"}
{"smiles": "O=C(O)c1cccc(C[C@@H]2COc3ccc(OCc4nc5cc(F)ccc5s4)cc3[C@@H]2O)c1", "outcome": "inactive"}
{"experiment": "BSK_SAg_SRB: Viability Assessment in the BioMAP Diversity Plus: SAg Assay (AID 2283096);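 also: cells read one day after compound addition; hits may be either gain or loss of signal compared with DMSO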", "settings": "primary human HUVEC with PBMC", "how_it_was_run": "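Total protein by sulforhodamine B staining, 24 h after dosing, in HUVEC–PBMC co-culture; DMSO-referenced bidirectional fitting.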"}
{"smiles": "OCc1ccccc1", "outcome": "inactive"}
{"smiles": "CC1(C)C(=O)N(Cl)C(=O)N1Cl", "outcome": "inactive"}
{"smiles": "c1ccc2cc3ccccc3cc2c1", "outcome": "inactive"}
{"smiles": "NNC(=O)c1ccncc1", "outcome": "inactive"}
{"smiles": "COc1cc2c(c(OC)c1OC)-c1ccc(OC)c(=O)cc1[C@@H](NC(C)=O)CC2", "AC50": "0.204 µM (active)"}
{"smiles": "Cn1cc[nH]c1=S", "outcome": "inactive"}
{"smiles": "OCCNCCO", "outcome": "inactive"}
{"smiles": "O=C(O)[C@H](O)[C@@H](O)C(=O)O", "outcome": "inactive"}
{"smiles": "c1ccc2ncccc2c1", "outcome": "inactive"}
{"smiles": "O=C(O)c1cccc(C(=O)O)c1", "outcome": "inactive"}
{"smiles": "CCCCOC(=O)c1ccccc1", "outcome": "inactive"}
{"smiles": "O=S1(=O)CCCO1", "outcome": "inactive"}
{"smiles": "CCCCN1C(=O)[C@@H]([C@H](O)C2CCCCC2)NC(=O)C12CCN(Cc1ccc(Oc3ccc(C(=O)O)cc3)cc1)CC2", "outcome": "inactive"}
{"smiles": "OC(O)(C(F)C(O)(O)C(F)(F)F)C(F)(F)F", "outcome": "inactive"}
{"smiles": "OCCC(F)(F)C(F)(F)C(F)(F)C(F)(F)F", "outcome": "inactive"}
{"smiles": "O=S(=O)(O)c1ccc(N=Nc2c(O)ccc3cc(S(=O)(=O)O)ccc23)cc1", "outcome": "inactive"}
{"smiles": "OC(CCl)CCl", "outcome": "inactive"}
{"smiles": "NC(=O)N1c2ccccc2C=Cc2ccccc21", "outcome": "inactive"}
{"smiles": "CCCCCCCCCCCCCCO", "AC50": "32.4 µM (active)"}
{"smiles": "CCCCC(CC)C(=O)OCCOCCOCCOC(=O)C(CC)CCCC", "note": "(centres undefined)", "outcome": "inactive"}
{"smiles": "CC(C)CCCCCCOC(=O)C1CCCCC1C(=O)OCCCCCCC(C)C", "note": "(centres undefined)", "outcome": "inactive"}
{"smiles": "O=C(Cl)C(F)(F)C(F)(F)C(F)(F)C(=O)Cl", "outcome": "inactive"}
{"smiles": "OC(Cn1cncn1)(Cn1cncn1)c1ccc(F)cc1F", "outcome": "inactive"}
{"smiles": "CCCc1ccccc1", "outcome": "inactive"}
{"smiles": "C[C@@H](Oc1ccc(CNC(=O)c2cccnc2Oc2ccc3c(c2)OCO3)c(F)c1)C(=O)O", "outcome": "inactive"}
{"smiles": "OCC(CO)(CO)CO", "outcome": "inactive"}
{"smiles": "O=C(O)c1cccc(C[C@@H]2COc3ccc(OCc4nc5cc(F)ccc5s4)cc3[C@@H]2O)c1", "outcome": "inactive"}
